{"source": "PubChem BioAssay (NCI)", "note": "About 79,000 compounds went through this panel and 15% of them were active in at least one assay; those are over-represented in the sample as a whole. Unmarked numbers belong to inactive results. Calls of active or inactive are those of the source. Cut-off read from the data, not from the text of the source: active = growth inhibition above about 70%; inactive = the rest.", "data": [{"test": "NCI Yeast Anticancer Drug Screen. Data for the mec2-1 strain (AID 157)", "details": "S. cerevisiae mec2-1 strain, at 50.0 µM, stronger effect = higher value", "method": "Growth inhibition of yeast strains with defined genetic alterations is measured as a screen for potential anti-cancer activity. Selected strains with alterations in DNA damage repair or cell cycle control were exposed to compounds and growth inhibition was measured relative to vehicle treated controls. The strain used in this assay is mec2-1", "values": [{"smiles": "O=C1CC(=O)N(c2ccccc2)N1", "growth inhibition": "7.45%"}, {"smiles": "C=CCC(OC(=O)C=C(C)C)c1ccc2c(c1)OCO2", "note": "(stereo not given)", "growth inhibition": "-31.9%"}, {"smiles": "O=C(O)/C=C\\C(Cl)(Cl)Cl", "growth inhibition": "-6.6%"}, {"smiles": "CCOc1ccc(C2Oc3c(cccc3OC)C=C2[N+](=O)[O-])cc1OCC", "note": "(stereo not given)", "growth inhibition": "38.9%"}, {"smiles": "O=C(O)c1ccccc1CC(C(=O)O)C(=O)O", "growth inhibition": "4.05%"}, {"smiles": "NS(=O)(=O)c1ccc(N=Cc2ccccc2)cc1", "growth inhibition": "-1.35%"}, {"smiles": "N#CCCSC(=S)C(C#N)C(=N)c1ccccc1", "note": "(stereo not given)", "growth inhibition": "2.25%"}, {"smiles": "CC(C)(CO)NC(=O)c1ccccc1Br", "growth inhibition": "-11.7%"}, {"smiles": "O=C(O)c1cccc2c1cc(Br)c1ccccc12", "growth inhibition": "23.2%"}, {"smiles": "Nc1nc(Nc2ccccc2)c2ncn(C3OC(CO)C(O)C3O)c2n1", "note": "(stereo not given)", "growth inhibition": "1.25%"}, {"smiles": "N#CC(NCCc1ccccc1)c1ccccc1", "note": "(stereo not given)", "growth inhibition": "-3.1%"}, {"smiles": "CC(C)(C)NC(=O)NCc1ccccc1Cl", "growth inhibition": "-8.1%"}, {"smiles": "[O-]c1c[n+](CC[n+]2cc([O-])on2)no1", "growth inhibition": "-8.45%"}, {"smiles": "Cc1cc2c(c(S(=O)(=O)c3ccccc3[N+](=O)[O-])c1)NCCC2", "growth inhibition": "-36%"}, {"smiles": "O=C(O)/C=C/C1CCCCC1", "growth inhibition": "14.3%"}, {"smiles": "COc1cc(CNC(=S)CCCCCCCCCCC(C)C)ccc1O", "growth inhibition": "-23.6%"}, {"smiles": "NSC(=S)NCc1ccco1", "growth inhibition": "-2.95%"}, {"smiles": "Cc1n(C)c(=O)c2ccccc2[n+]1C", "growth inhibition": "5.75%"}, {"smiles": "CCCCC(CC)COS(=O)(=O)O", "note": "(stereo not given)", "growth inhibition": "2.25%"}, {"smiles": "CCN(CC)CCCC(C)NC(=O)c1ccc2c(c1O)C(=O)c1ccccc1C2=O", "note": "(stereo not given)", "growth inhibition": "-7.75%"}, {"smiles": "CN=C(N)NC", "growth inhibition": "2.45%"}, {"smiles": "CC1=CC(O)C(Br)C(C)(C)C12CCC(C)(Cl)C(Br)C2", "note": "(stereo not given)", "growth inhibition": "91% (active)"}, {"smiles": "N#Cc1c(C#N)c(-c2ccccc2)n(-c2ccccc2)c1N", "growth inhibition": "12%"}, {"smiles": "Cc1cccc(Cl)c1NC(=O)NCCCN1CCOCC1", "growth inhibition": "-14.9%"}, {"smiles": "CCOC(=O)/C(Cc1ccc2c(c1)OCO2)=N\\O", "growth inhibition": "-16.1%"}, {"smiles": "Cn1c(=O)c2ncn(CC3CCCCC3)c2n(C)c1=O", "growth inhibition": "11.6%"}, {"smiles": "CC1CP(=O)(Cc2ccccc2)C(C)(c2ccccc2)C1=O", "note": "(stereo not given)", "growth inhibition": "-0.95%"}, {"smiles": "CC(=O)OCC1OC(OC(C)=O)C(N(C)C(C)=O)C(OC(C)=O)C1OC(C)=O", "note": "(stereo not given)", "growth inhibition": "18.6%"}, {"smiles": "c1ccc2c(c1)ccc1nc3c4ccccc4c4ccccc4c3nc12", "growth inhibition": "-2.85%"}, {"smiles": "COc1c2ccoc2cc2oc(=O)ccc12", "growth inhibition": "-7.1%"}, {"smiles": "Cn1ccc2c3ccn(C)c3ccc21", "growth inhibition": "9.4%"}, {"smiles": "CC1=NN2C(c3ccc(Cl)cc3)=CSC2=NC(C)(C)C1", "growth inhibition": "-16.9%"}, {"smiles": "COC(=O)C1(CC(=O)CC(=O)CC2(C(=O)OC)NC(=S)NC(=O)C2C#N)NC(=S)NC(=O)C1C#N", "note": "(stereo not given)", "growth inhibition": "19.9%"}, {"smiles": "CC(C)C1=CC(=Nc2ccc(N(C)C)cc2)C=CC1=O", "growth inhibition": "6.4%"}, {"smiles": "O=C1CC(c2ccccc2)C(c2ccccc2)C1C(=O)OC1CCCCC1", "note": "(stereo not given)", "growth inhibition": "2.85%"}, {"smiles": "O=C(O)C(CCc1ccccn1)c1ccccc1", "note": "(stereo not given)", "growth inhibition": "-26.2%"}, {"smiles": "COc1ccc(/C=N/n2cnc3c(sc(=S)n3-c3ccccc3)c2=O)cc1", "growth inhibition": "1.1%"}, {"smiles": "COc1cccc2c1C(=O)c1c(O)c3c(c(O)c1C2=O)CC(O)(C(C)=O)CC3O", "note": "(stereo not given)", "growth inhibition": "12.5%"}, {"smiles": "Cc1ccc(-c2oc(-c3ccc(C)cc3)c3cc(C)c(C)cc23)cc1", "growth inhibition": "13.5%"}, {"smiles": "O=C(N/N=C/c1ccc(Cl)c([N+](=O)[O-])c1)C(O)(c1ccccc1)c1ccccc1", "growth inhibition": "-2.7%"}]}]}
